# Reference: PubChem BioAssay AID2284359 (EPA ToxCast)
# Records with an inconclusive call do not appear. Active and inactive are the calls of the source. How the source made its calls: active means hit-call score of the fitted dose curve at least 0.9, where 1 is the maximum; inconclusive means response in the unintended direction; inactive means score below 0.9.
# Experiment: ATG_M_06_EcoTox2: Attagene TRANS-FACTORIAL EcoTox-2 HepG2 Assay for M06 Transcription Factor (Internal Marker)
# Method: ATG_EcoTox2 is a cell-based, multiplexed assay created by modifying the existing Attagene TRANS-FACTORIAL system to include a panel of nuclear receptors from some or all the following species: human (Homo sapiens), african clawed frog (Xenopus laevis), rainbow trout (Oncorhynchus mykiss), japanese medaka (Oryzias latipes), and zebrafish (Danio rerio). The ECOTOX2-FACTORIAL format uses HepG2, a human liver cell line, with measurements taken at 24 hours after chemical dosing in a 24-well plate. ATG_M_06_EcoTox2 is one of 29 assay components calculated in the ATG_EcoTox2 assay. It is designed to make measurements of mRNA induction, a form of inducible reporter, as detected with fluorescence intensity signals by Reverse transcription polymerase chain reaction (RT-PCR) and Capillary electrophoresis technology.The assay endpoint ATG_M_06_EcoTox2 was analyzed in the positive analysis fitting direction relative to DMSO as the negative control and baseline of activity. Using a type of inducible reporter, measures of mRNA for gain-of-signal activity can be used to understand the background control at the transcription factor-level as they relate to the gene. Furthermore, this assay endpoint can be referred to as a secondary readout, because this assay has produced multiple assay endpoints where this one serves a background control function. To generalize the intended target to other relatable targets, this assay endpoint is annotated to the background measurement intended target family, where the subfamily is internal marker.
# Human liver HepG2 cells are transiently transfected with multiple reporter transcription units (MRTUs) in 6-well plates using FuGene 6 reagent (Roche; 3 ml FuGene/1 mg DNA). The MRTU constructs are regulated by a cis-regulating element (promoter). Each RTU expresses a GAL4-UAS that regulates the transcription of a nearby target reporter gene sequence. A major difference between the CIS and TRANS system is that in CIS activities of endogenous TFs are measured, whereas the TRANS assay evaluates changes in activities of exogenous, chimeric NR-Gal4 proteins. […] At the end of 24 hour incubation, total RNA was isolated using TriZol reagent (Invitrogen). The isolated RNA is then reverse-transcribed using oligo(dT) primer and Mo-MLV reverse transcriptase (Invitrogen) with DNAse I (Ambion) treatment for 30 min. The one-tenth of the produced cDNA was amplified by PCR using Taq DNA polymerase (Invitrogen) and two reporter sequence-specific primers. […] The fragments were purified using Qiaquick PCR columns (Qiagen), analyzed on an ABI 3130xL genetic analyzer (Applied Biosystems) with peak positions identified by using a set of X-rhodamine (ROX)-labeled MapMarker1000 molecular weight standards (BioVentures). […]
row,SMILES,outcome
1,O=C(O)C(F)(F)C(F)(F)C(F)(F)C(F)(F)C(F)(F)C(F)(F)C(F)(F)F,inactive
2,O=P(Oc1ccccc1)(Oc1ccccc1)Oc1ccccc1,inactive
3,CCCCOCN(C(=O)CCl)c1c(CC)cccc1CC,inactive
4,O=S(=O)(O)C(F)(F)C(F)(F)C(F)(F)C(F)(F)C(F)(F)C(F)(F)F,inactive
